Results published in PubChem BioAssay (NCATS).
Inconclusive results are not listed. Active and inactive are the calls of the source. Calls come from the whole dose curve; as a rule, active = well fitted curve in either direction with a large enough effect (not every such curve was filed as active); inconclusive = small, poorly fitted or top-dose-only effect, or another doubt; inactive = flat fitted curve, though single readings scatter.

Test: AP1 Signaling Pathway (AID 357);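 note: ME-180 reporter cells stimulated with EGF at its EC50 level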
Conditions: ME-180 (cervical carcinoma) AP-1-bla reporter, EGF-induced, beta-lactamase ratio, 5 h; at 17.2 µM (top of the series) unless noted
Summary of the method: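 A ratiometric CCF4 readout (405 nm excitation; 460 and 530 nm emission) quantified AP-1-driven beta-lactamase in ME-180 cells after 5 h with compound and EC50 EGF; AC50 values were derived for activators and inhibitors.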
% is set by controls: 0 for no effect and ±100 for the full control effect.

Activity change, negative = inhibition, inactive:
CC(=O)Nc1cccc(NC(=O)CSc2nc(C)c(C)c(C)c2C#N)c1 -13.8%
COC(=O)c1ccc(OC(=O)c2ccc(OC)c(OC)c2)c(OC)c1 -0.243%
CCN(CC)CCCN1C(=O)C(=O)/C(=C(/O)c2ccccc2)C1c1ccccn1 (centres undefined) -0.714%
CN(C)c1nc2n(c(=O)n1)C(C#N)CS2 (centres undefined) -5.05%
C=CC(O)Cc1c(C)n[nH]c1C (centres undefined) 18.3%
CCN(CC)CCN1C(=O)C(=O)/C(=C(/O)c2ccc(C)cc2)C1c1cccnc1 (centres undefined) 4.64%
O=S(=O)(c1cccc2nsnc12)N1CCN(C/C=C/c2ccccc2)CC1 -6.7%
C/C=C/c1ccccc1OCc1ccc(C(=O)O)o1 -6.57%
COc1ccc(C(=O)NCCCCCC(=O)O)cc1OC 5.18%
CC1(C)Cc2c(sc3ncn4nnnc4c23)CO1 -0.575%
Nn1c(SCC(=O)Nc2ccc3c(c2)OCCO3)nnc1C(F)(F)F 3.25%
CCN=C1SC(C(=O)Nc2ccc(Cl)c(Cl)c2)CC(=O)N1CC (centres undefined) -19.4%
COc1cccc(OC)c1-c1nn2c(-c3ccco3)nnc2s1 -10.9%
N/C(CCN1CCCCC1)=N/O 8.61%
COc1ccc(/C(O)=C2\C(=O)C(=O)N(Cc3ccco3)C2c2cc(OC)ccc2OC)cc1 (centres undefined) 8.52%
COc1ccccc1-n1c(=O)c2c3c(sc2n2c(SC(C)C)nnc12)CCC3 -5.57%
Cc1nnc(SCc2nc3ccccc3[nH]2)s1 1.21%
CC(O)CNc1nc2c(c(=O)n(C)c(=O)n2C)n1Cc1cccc(C(F)(F)F)c1 (centres undefined) -10.4%
O=C(NCc1ccco1)c1ccc(=O)[nH]n1 -6.2%
COCCCNC(=O)C(C#N)c1nc2ccccc2nc1N1CCCC1 (centres undefined) 5.84%
O=c1c2ccccc2ncn1Cc1ccco1 14.1%
C=CCNc1sc(C(=O)C2CC2)c(N)c1C#N -5.75%
CN(C)c1ccc(O)c2c1CC1CC3[C@@H](N(C)C)C(=O)C(C(N)=O)=C(O)[C@]3(O)C(=O)C1=C2O (some centres undefined) 6.78%
COC(=O)CNc1nc(-c2cccnc2)nc2ccccc12 -12.5%

Test: NFAT Signaling Pathway (AID 444);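 note: carbachol stimulus at about its EC50 of 1 µM final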
Conditions: Jurkat NFAT-bla M1, carbachol, beta-lactamase ratio, 5 h; at 17.2 µM (top of the series) unless noted
Summary of the method: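 Jurkat cells carrying an NFAT-driven β-lactamase reporter and co-transfected muscarinic M1 receptor were treated with compound plus carbachol (1 uM final, an EC50 level) for 5 h at 37 °C. CCF4 loading followed for 1 h at RT; 460/530 nm ratio gave %activity.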

Activity change, negative = inhibition, inactive:
Clc1ccc(-n2ncc3c(NCc4ccco4)ncnc32)cc1 1.57%
COc1ccc(N2C(=O)CC(N(Cc3ccc(S(N)(=O)=O)cc3)C(C)=O)C2=O)cc1 (centres undefined) -2.46%
C/C(NC(=O)c1ccccc1F)=C1\C(=O)C[C@@H]2[C@H]1C2(C)C -24.9%
O=C(O)C1CC(=O)n2c(nc3ccccc32)S1 (centres undefined) -10.4%
CCOC(=O)N1CCN(C(=O)c2cn(CC)c3cc(N4CCN(C)CC4)c(F)cc3c2=O)CC1 7.68%
CCCSc1nc(O)c(C2OC(=O)c3c2ccc(OC)c3OC)c(=O)n1C (centres undefined) -4.09%
COc1ccc(C(=O)NCC(=O)n2nc(C)cc2C)cc1OC -1.54%
C=CCNc1nc(N2CCOCC2)c(C#N)c2c1CN(C)CC2 -4.25%
COCCNc1nc2c(c(=O)n(Cc3ccc(OC)cc3)c(=O)n2C)n1C -7.8%
O=C1C=C(NCCNc2c(F)c(F)c(CO)c(F)c2F)CCC1 -5.54%
Cc1ccc(C(C)C)c(OCCNc2nc3c(c(=O)n(C)c(=O)n3C)n2C)c1 13.4%
CCCCCCOC(=O)CCn1[nH]c(=O)c2ccccc2c1=O 7.42%
COc1ccc(-c2c3c([nH]c(=S)c2C#N)CCC3)cc1 -5.23%
C=CCn1cnc2c(c1=O)c1nc3ccccc3nc1n2-c1ccc(C)cc1 -10.5%
Oc1oc(-c2ccccc2)nc1C=NCc1ccncc1 -8.61%
CC1=C(C(=O)Nc2ccccc2)C(c2ccncc2)C(C#N)=C(SCC(=O)NC(C)C)N1 (centres undefined) 1.05%
CC(=O)Nc1cccc(NC(=O)CSc2nc(C)c(C)c(C)c2C#N)c1 8.76%
COC(=O)c1ccc(OC(=O)c2ccc(OC)c(OC)c2)c(OC)c1 -10.5%
CCN(CC)CCCN1C(=O)C(=O)/C(=C(/O)c2ccccc2)C1c1ccccn1 (centres undefined) 5.2%
CN(C)c1nc2n(c(=O)n1)C(C#N)CS2 (centres undefined) 3.5%
C=CC(O)Cc1c(C)n[nH]c1C (centres undefined) 4.36%
CCN(CC)CCN1C(=O)C(=O)/C(=C(/O)c2ccc(C)cc2)C1c1cccnc1 (centres undefined) -5.95%
O=S(=O)(c1cccc2nsnc12)N1CCN(C/C=C/c2ccccc2)CC1 -13.3%
C/C=C/c1ccccc1OCc1ccc(C(=O)O)o1 -2.78%
COc1ccc(C(=O)NCCCCCC(=O)O)cc1OC -3.46%
CC1(C)Cc2c(sc3ncn4nnnc4c23)CO1 0.343%
Nn1c(SCC(=O)Nc2ccc3c(c2)OCCO3)nnc1C(F)(F)F -1.93%
CCN=C1SC(C(=O)Nc2ccc(Cl)c(Cl)c2)CC(=O)N1CC (centres undefined) 10.1%
COc1cccc(OC)c1-c1nn2c(-c3ccco3)nnc2s1 -8.25%
N/C(CCN1CCCCC1)=N/O -6.23%
COc1ccc(/C(O)=C2\C(=O)C(=O)N(Cc3ccco3)C2c2cc(OC)ccc2OC)cc1 (centres undefined) -18%
COc1ccccc1-n1c(=O)c2c3c(sc2n2c(SC(C)C)nnc12)CCC3 -27.1%
Cc1nnc(SCc2nc3ccccc3[nH]2)s1 8.95%
CC(O)CNc1nc2c(c(=O)n(C)c(=O)n2C)n1Cc1cccc(C(F)(F)F)c1 (centres undefined) 4.56%
O=C(NCc1ccco1)c1ccc(=O)[nH]n1 -1.91%
COCCCNC(=O)C(C#N)c1nc2ccccc2nc1N1CCCC1 (centres undefined) 8.15%
O=c1c2ccccc2ncn1Cc1ccco1 -4.44%
C=CCNc1sc(C(=O)C2CC2)c(N)c1C#N 4.81%
CN(C)c1ccc(O)c2c1CC1CC3[C@@H](N(C)C)C(=O)C(C(N)=O)=C(O)[C@]3(O)C(=O)C1=C2O (some centres undefined) 8.29%
COC(=O)CNc1nc(-c2cccnc2)nc2ccccc12 -5.87%
